Compound activity from PubChem.
hcDAF12 agonist = activators of H. contortus DAF-12 nuclear receptor. activation, % at 6.8 µM. 1.4% of 370,000 active. HEK293 hcDAF-12 lit1-tk-luc reporter, luminescence; 0% DMSO, 100% Δ7-dafachronic acid;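 active = activation above the mean of all tested compounds plus 3 SD, cut at about 5.5% in these data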
DAX1 inh-1 = inhibits human nuclear receptor DAX1 | HEK293 Gal4-DAX1 luciferase reporter, luminescence | AID 504766 | inhibition, % at 6.75 µM | 0.99% of 340,000 active;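 active = inhibition above the mean over all tested compounds plus 3 SD, cut at about 4.2% in these data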;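 also: inhibition shows as a rise in luminescence from relieved DAX1 repression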
Target sequence (P51843 207-470 limits assumed): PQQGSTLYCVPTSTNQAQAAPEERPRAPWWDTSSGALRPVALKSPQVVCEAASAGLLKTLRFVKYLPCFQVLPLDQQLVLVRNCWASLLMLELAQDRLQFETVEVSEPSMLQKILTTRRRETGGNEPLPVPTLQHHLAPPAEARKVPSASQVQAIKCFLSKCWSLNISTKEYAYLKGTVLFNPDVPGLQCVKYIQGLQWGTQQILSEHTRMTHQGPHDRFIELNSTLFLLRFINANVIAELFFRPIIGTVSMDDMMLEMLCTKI
ssDAF-12 act = S. stercoralis DAF-12 activation, primary screen. HEK293 ssDAF-12/GRIP1 lit1-tk-luc reporter, luminescence; % of 3 µM dafachronic acid response. activation, % at 6.8 µM. 1% of 370,000 active;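 active = activation above the mean over all tested compounds plus 3 SD, cut at about 0.9% in these data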
hgDAF12 agonist = agonists of H. glycines DAF-12 nuclear receptor. HEK293 GAL4-hgDAF12 UAS-luciferase reporter, agonist luminescence; normalized to butyrate control. activation, % at 6.8 µM. 1.8% of 370,000 active. AID 687014;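 active = activation above a cutoff set at the mean of all screened compounds plus 3 SD, cut at about 10% in these data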
DAX1 inh-2 = inhibitors of DAX1 repression of SF-1 activated StAR promoter; HEK293T StAR-luciferase reporter, SF-1/DAX-1 repression relief; inhibition, % at 6.8 µM; 1.1% of 370,000 active; AID 652010;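 active = inhibition above the mean over all tested compounds plus 3 SD, cut at about 3.6% in these data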;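 also: higher inhibition means more luminescence from relief of DAX-1 repression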
DAX1 inh confirm = confirmation of human DAX1 (NR0B1) inhibitors | shares compounds with DAX1 inh-2 | HEK293T StAR-promoter luciferase reporter, SF-1/DAX-1 repression | inhibition, % at 6.8 µM | 87% of 2,400 active;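 active = inhibition above the average of every tested compound plus 3 SD, cut at about 3.8% in these data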;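 also: active compounds raise luminescence by relieving repression of the StAR reporter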
Target sequence (P51843 whole entry, looked up): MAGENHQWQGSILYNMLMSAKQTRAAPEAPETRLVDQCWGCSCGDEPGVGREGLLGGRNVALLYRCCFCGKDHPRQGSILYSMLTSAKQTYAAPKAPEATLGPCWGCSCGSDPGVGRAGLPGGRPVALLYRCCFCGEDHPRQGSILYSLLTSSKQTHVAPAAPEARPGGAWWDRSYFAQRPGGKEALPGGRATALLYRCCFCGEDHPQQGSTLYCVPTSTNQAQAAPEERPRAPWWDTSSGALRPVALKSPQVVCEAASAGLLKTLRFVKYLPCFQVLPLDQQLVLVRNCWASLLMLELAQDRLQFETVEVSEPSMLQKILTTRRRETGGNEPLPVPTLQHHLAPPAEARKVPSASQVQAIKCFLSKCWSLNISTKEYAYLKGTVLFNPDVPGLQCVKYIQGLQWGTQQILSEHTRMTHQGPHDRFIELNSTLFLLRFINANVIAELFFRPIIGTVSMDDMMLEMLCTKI
SF1 mutant ctr = nonselective inhibitor or artifact in SF-1 mutant DAX1 counter-screen | shares compounds with DAX1 inh-2 | HEK293 StAR-luciferase, SF-1 AF2 mutant, luminescence | inhibition, % at 6.8 µM | 78% of 2,400 active | AID 652136;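 active = inhibition above the mean of all tested compounds plus 3 SD, cut at about 3% in these data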
LXRb hcDAF ctr = LXR-beta agonism as hcDAF-12 counter-screen; HEK293 Gal4-LXR tk-luc reporter, luminescence, 24 h; normalized: DMSO 0%, positive control 100%; activation, % at 6.8 µM; shares compounds with hcDAF12 agonist; AID 743027; 3,400 tested, under 10 active;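 active = mean percent activation of the reporter above a cutoff set as the average over tested compounds plus their standard deviation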
hcDAF12 ag = confirmation of H. contortus DAF-12 agonists; shares compounds with hcDAF12 agonist; HEK293 hcDAF-12 lit1-tk-luc reporter, luminescence; % of Δ7-dafachronic acid response; activation, % at 6.8 µM; 61% of 3,400 active;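 active = mean activation across triplicate tests above the threshold derived from the earlier primary screen, cut at about 5.5% in these data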
hgDAF12 ag = confirmation of H. glycines DAF-12 agonists. HEK293 GAL4-hgDAF12 luciferase reporter, agonist mode; percent of butyrate response. activation, % at 6.8 µM. AID 743050. shares compounds with hgDAF12 agonist. 80% of 3,300 active;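 active = mean activation over triplicate wells above the hit cutoff derived from the earlier primary screen, cut at about 11% in these data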
LXRb DAF12 ctr = LXR-beta agonism as DAF-12 counter-screen | shares compounds with hgDAF12 agonist | HEK293 Gal4-LXR luciferase reporter, 24 h | activation, % at 6.8 µM | 3,300 tested, under 10 active;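 active = mean activation of the triplicate above a set limit carried over from the primary screen, none filed active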
Of the large screens only hits and unclear results are named; the others gave an inactive call (follow-up assays come after a bar, where shown). Only some compounds are listed: those with a hit (about 4.1% of all), similar ones and a draw of the others.

Cc1cccc(Cn2cc(CN3CC(N(C)CCCOC(=O)c4cc5ccccc5o4)CS3(=O)=O)nn2)c1 (stereo not drawn)	none (no result: DAX1 inh-1)
COc1ccc2cc(-c3cc(C(=O)OCC(=O)Nc4c(C)n(C)n(-c5ccccc5)c4=O)c4ccccc4n3)ccc2c1	hgDAF12 agonist 15, DAX1 inh-2 4.8 | DAX1 inh confirm 11 | SF1 mutant ctr 6.4 | hgDAF12 ag 12 | LXRb DAF12 ctr inactive
CCc1cc2c(=O)c(-c3nc(C)cs3)coc2cc1O	none
CCCCCCCCN1C(=O)[C@@H](CC(=O)N2CCN(C(=O)C3CC3)CC2)C[C@@]2(C(=O)OC)C1=C[C@H](C1CCCC1)O[C@@H]2C	none (no result: DAX1 inh-1)
O=c1c2ccccc2nc2n1CCc1c-2[nH]c2ccccc12	hcDAF12 agonist 13.0, DAX1 inh-1 4.9, ssDAF-12 act 3.6, hgDAF12 agonist 25.2, DAX1 inh-2 7.8 | DAX1 inh confirm 19.0 | SF1 mutant ctr 11.7 | LXRb hcDAF ctr inactive | hcDAF12 ag 13.9 | hgDAF12 ag 23.6 | LXRb DAF12 ctr inactive
Cc1ccc(C)c(C(=O)COc2ccc(C)nc2[N+](=O)[O-])c1	none
Cn1ccnc1SCC(=O)N1CCc2ccccc21	hgDAF12 agonist 19.8, DAX1 inh-2 5.5 | DAX1 inh confirm 7.1 | SF1 mutant ctr 5.6 | hgDAF12 ag inactive | LXRb DAF12 ctr inactive
CC1CCN(c2nc3ccc(C(=O)NCCCN4CCCCC4C)cc3s2)CC1 (stereo not drawn)	ssDAF-12 act 1.6, hgDAF12 agonist 15, DAX1 inh-2 7.2 | DAX1 inh confirm 12 | SF1 mutant ctr 7.1 | hgDAF12 ag 15 | LXRb DAF12 ctr inactive
Cc1oncc1C(=O)Nc1cccc2ccccc12	none
CC1(C)CC(=O)c2c(O)cc(OCc3ccc(Br)cc3)cc2O1	hgDAF12 agonist 14, DAX1 inh-2 4.6 | DAX1 inh confirm 13 | SF1 mutant ctr 8.9 | hgDAF12 ag inactive | LXRb DAF12 ctr inactive
CCCOC1CCCN(Cc2nc(-c3ccc(C(=O)OC)cc3)no2)C1 (stereo not drawn)	none
O=C(/C=C/c1ccco1)N1CCc2ccccc21	hcDAF12 agonist 16, ssDAF-12 act 1.5, hgDAF12 agonist 16, DAX1 inh-2 10 | DAX1 inh confirm 13 | SF1 mutant ctr 6.4 | LXRb hcDAF ctr inactive | hcDAF12 ag 11 | hgDAF12 ag 21 | LXRb DAF12 ctr inactive
Nn1c(-c2ccccn2)nnc1-c1ccccn1	none
Cc1nnc(NC(=O)C2CCN(S(=O)(=O)c3ccc(F)c(Cl)c3)CC2)o1	none
COc1ccc2c(c(-c3ccccc3)cn2C)c1-c1ccccc1	none (no result: DAX1 inh-1)
O=C(Nc1ccc(N2CCCC2)cc1)c1ccc(Br)o1	hcDAF12 agonist 9.2, hgDAF12 agonist 16, DAX1 inh-2 6.0 | DAX1 inh confirm 12 | SF1 mutant ctr 6.0 | LXRb hcDAF ctr inactive | hcDAF12 ag 7.9 | hgDAF12 ag 17 | LXRb DAF12 ctr inactive
CCCCCCCCN1C(=O)[C@@H](CC(=O)N2CCOCC2)C[C@@]2(C(=O)OC)C1=C[C@H](C(C)(C)C)O[C@@H]2C	none (no result: DAX1 inh-1)
C=CCNC(=O)N1CCC(c2nc3ccc(Cl)cc3[nH]2)CC1	none (no result: DAX1 inh-1)
O=C(Nc1ccc(N2CCCCC2)cc1)c1ccc(F)cc1	hcDAF12 agonist 8.3, hgDAF12 agonist 13, DAX1 inh-2 4.6 | DAX1 inh confirm 12 | SF1 mutant ctr 6.0 | LXRb hcDAF ctr inactive | hcDAF12 ag inactive | hgDAF12 ag 20 | LXRb DAF12 ctr inactive
N#C/C(=N/Nc1ccc([N+](=O)[O-])cc1)C(=N)N1CCCCC1	hcDAF12 agonist 6.4, DAX1 inh-1 8.1, ssDAF-12 act 1.6, hgDAF12 agonist 20, DAX1 inh-2 5.5 | DAX1 inh confirm 8.2 | SF1 mutant ctr 3.2 | hgDAF12 ag 21 | LXRb DAF12 ctr inactive
Cc1cc(C(=O)Nc2ccc(Br)cn2)sc1C	hcDAF12 agonist 5.8, hgDAF12 agonist 14, DAX1 inh-2 6.3 | DAX1 inh confirm 13 | SF1 mutant ctr 8.6 | hgDAF12 ag 18 | LXRb DAF12 ctr inactive
O=C(CSC(=S)N1CCCC1)c1ccccc1	hgDAF12 agonist 18, DAX1 inh-2 9.6 | DAX1 inh confirm 9.5 | SF1 mutant ctr 7.4 | hgDAF12 ag 14 | LXRb DAF12 ctr inactive
CCC1=[N+](CC(=O)c2ccc(C)cc2)CCn2cccc21	none
COc1ccccc1CNC(=O)NCCCN1CCN(c2ccc(F)cc2)CC1	none (no result: DAX1 inh-1)
O=c1c2ccccc2oc2c1oc1ccccc12	hgDAF12 agonist 15.2, DAX1 inh-2 6.6 | DAX1 inh confirm 7.3 | SF1 mutant ctr 6.5 | hgDAF12 ag 12.9 | LXRb DAF12 ctr inactive
CC(=O)Nc1ccc(S(=O)(=O)Nc2nc3ccccc3nc2Nc2ccc(S(N)(=O)=O)cc2)cc1	none
CC(C)C(NC(=O)[C@H](Cc1ccccc1)NC(=O)OCc1ccccc1)P(=O)(O)OC(Cc1ccccc1)C(=O)O (stereo partly drawn)	none (no result: DAX1 inh-1, DAX1 inh-2)
C/C(=N\Nc1cccc2cccnc12)c1ccccn1	hcDAF12 agonist 14, ssDAF-12 act 2.0, hgDAF12 agonist 28, DAX1 inh-2 6.3 | DAX1 inh confirm 17 | SF1 mutant ctr 7.8 | LXRb hcDAF ctr inactive | hcDAF12 ag 13 | hgDAF12 ag 23 | LXRb DAF12 ctr inactive
COc1ccc(S[C@]2(C(=O)N(C)C)CC(=O)N(C(=O)/C=C/c3ccccc3)[C@@H]2c2ccc(OC)cc2)cc1	none (no result: DAX1 inh-1)
CC(Cc1ccccc1)NC(=O)c1ccc([N+](=O)[O-])cc1 (stereo not drawn)	hcDAF12 agonist 5.7, hgDAF12 agonist 14, DAX1 inh-2 4.8 | DAX1 inh confirm 14 | SF1 mutant ctr 8.9 | hgDAF12 ag 14 | LXRb DAF12 ctr inactive
O=C(/C=C/Nc1ccccc1F)c1ccc(Br)cc1	hcDAF12 agonist 12, ssDAF-12 act 1.5, hgDAF12 agonist 17, DAX1 inh-2 5.2 | DAX1 inh confirm 14 | SF1 mutant ctr 8.4 | LXRb hcDAF ctr inactive | hcDAF12 ag 14 | hgDAF12 ag 23 | LXRb DAF12 ctr inactive
